Test results reported in PubChem BioAssay (NCI).
The panel holds about 83,000 compounds, 20% with a hit somewhere; the sample as a whole holds those more often.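 Assay: single dose, 48 h. Readout: percent growth (0 = no net growth; negative = cell death). Active: <10.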 The source made the active and inactive calls.

Key:
Assay in all cases: NCI-60 one-dose screen, 48 h (100 = growth as untreated, 0 = no growth, -100 = all killed)
Details in all cases: 10 µM unless noted
SR leukemia = test system: SR leukemia
RPMI-8226 leukemia = test system: RPMI-8226 leukemia
OVCAR-8 ovarian = test system: OVCAR-8 ovarian
OVCAR-5 ovarian = test system: OVCAR-5 ovarian
OVCAR-4 ovarian = test system: OVCAR-4 ovarian
SK-OV-3 ovarian = test system: SK-OV-3 ovarian
IGROV1 ovarian = test system: IGROV1 ovarian
OVCAR-3 ovarian = test system: OVCAR-3 ovarian
HS 578T breast = test system: HS 578T breast
NCI/ADR-RES ovarian = test system: NCI/ADR-RES ovarian

Measured: growth

CCN1CCN(c2cc(C(=O)Nc3nc(-c4cc(OC)c(OC)c(OC)c4)cs3)cc(C(F)(F)F)c2)CC1
active: SR leukemia 9.19%
inactive: RPMI-8226 leukemia 56.9% | OVCAR-8 ovarian 65.1% | OVCAR-5 ovarian 74.6% | OVCAR-4 ovarian 68.9% | SK-OV-3 ovarian 90.5% | IGROV1 ovarian 41.5% | OVCAR-3 ovarian 81.3% | HS 578T breast 68.1% | NCI/ADR-RES ovarian 55.8%

Cc1oc(-c2ccc(Cl)cc2)nc1/C=C/C(=O)c1ccccc1
inactive: SR leukemia 93.7% | RPMI-8226 leukemia 90.9% | OVCAR-8 ovarian 98.7% | OVCAR-5 ovarian 115% | OVCAR-4 ovarian 79.4% | SK-OV-3 ovarian 100% | IGROV1 ovarian 93% | OVCAR-3 ovarian 97.5% | HS 578T breast 100% | NCI/ADR-RES ovarian 104%

Cc1ccccc1Cn1cnc2ccc(-c3cc(NC(=O)c4ccc(NC5CCN(C)CC5)cc4)n[nH]3)cc21
inactive: SR leukemia 52.9% | RPMI-8226 leukemia 77.1% | OVCAR-8 ovarian 104% | OVCAR-5 ovarian 69.9% | OVCAR-4 ovarian 62.5% | SK-OV-3 ovarian 75.7% | IGROV1 ovarian 26.5% | OVCAR-3 ovarian 99.8% | NCI/ADR-RES ovarian 104%
active: HS 578T breast 2.06%

Nc1ncnc2c1N=C(c1ccc3c(c1)OCO3)CC(c1cccc(Nc3ccnc4cc(Cl)ccc34)c1)N2 (stereo not given)
active: SR leukemia 3.03% | RPMI-8226 leukemia -24%
inactive: OVCAR-8 ovarian 51.1% | OVCAR-5 ovarian 97% | OVCAR-4 ovarian 60.7% | SK-OV-3 ovarian 79.2% | IGROV1 ovarian 59.4% | OVCAR-3 ovarian 67.7% | HS 578T breast 87.1% | NCI/ADR-RES ovarian 56.8%

COCCNC(=O)c1ccc(-c2nc3ccc4[nH]ncc4c3c3c2CCCC3)cc1
active: SR leukemia 5.46% | SK-OV-3 ovarian 6.55% | HS 578T breast -6.17%
inactive: RPMI-8226 leukemia 29.6% | OVCAR-8 ovarian 46% | OVCAR-5 ovarian 67.8% | OVCAR-4 ovarian 61.9% | IGROV1 ovarian 15.8% | OVCAR-3 ovarian 56% | NCI/ADR-RES ovarian 63.9%

N#Cc1nc(-c2ccccc2)oc1S(=O)(=O)N1CCOCC1
active: SR leukemia 1.09%
inactive: RPMI-8226 leukemia 76.5% | OVCAR-8 ovarian 59.8% | OVCAR-5 ovarian 103% | OVCAR-4 ovarian 84.2% | SK-OV-3 ovarian 103% | IGROV1 ovarian 88.5% | OVCAR-3 ovarian 15% | HS 578T breast 107% | NCI/ADR-RES ovarian 98.7%

CN(Cc1ccc(C(F)(F)F)cc1)CC(O)C(=O)Nc1ccc(Cl)cc1 (stereo not given)
inactive: OVCAR-5 ovarian 27.9% | OVCAR-4 ovarian 15.6% | SK-OV-3 ovarian 70.7% | HS 578T breast 51.7% | NCI/ADR-RES ovarian 39.3%
active: SR leukemia -31.3% | RPMI-8226 leukemia -33.7% | OVCAR-8 ovarian 6.23% | IGROV1 ovarian 0.563% | OVCAR-3 ovarian -40.7%

O=[N+]([O-])c1ccc(-c2nc(N3CCOCC3)c3c4c(sc3n2)CCCC4)cc1
inactive: SR leukemia 76.4% | RPMI-8226 leukemia 109% | OVCAR-8 ovarian 99.8% | OVCAR-5 ovarian 95.4% | OVCAR-4 ovarian 92.2% | SK-OV-3 ovarian 81.2% | IGROV1 ovarian 75.2% | OVCAR-3 ovarian 93.8% | HS 578T breast 90.7% | NCI/ADR-RES ovarian 102%

CCN1C(=O)N(CC)C2C1NN=c1s/c(=C\c3ccc(Cl)cc3Cl)c(=O)n12 (stereo not given)
active: OVCAR-3 ovarian -43.3% | NCI/ADR-RES ovarian 5.65%
inactive: SR leukemia 12.3% | RPMI-8226 leukemia 16.5% | OVCAR-8 ovarian 10.8% | OVCAR-5 ovarian 28.2% | OVCAR-4 ovarian 46.1% | SK-OV-3 ovarian 29.2% | IGROV1 ovarian 13.4% | HS 578T breast 15.8%

CCOC(=O)c1ccc2[nH]c(O)c(C(=Nc3ccc(N(C)C(=O)CN4CCN(C)CC4)cc3)c3ccccc3)c2c1
inactive: NCI/ADR-RES ovarian 53.1%
active: SR leukemia -20.7% | RPMI-8226 leukemia -28.2% | OVCAR-8 ovarian -11.9% | OVCAR-5 ovarian -14% | OVCAR-4 ovarian -71.1% | SK-OV-3 ovarian -20.3% | IGROV1 ovarian -33.6% | OVCAR-3 ovarian -76.5% | HS 578T breast -5.29%

O=C(Nc1ccc(-c2nc(N3CCOCC3)c3cccn3n2)cc1)Nc1cccnc1
inactive: SR leukemia 11% | OVCAR-5 ovarian 10.1%
active: RPMI-8226 leukemia -12% | OVCAR-8 ovarian 1.49% | OVCAR-4 ovarian -10.7% | SK-OV-3 ovarian -24.2% | IGROV1 ovarian -19.2% | OVCAR-3 ovarian 4.15% | HS 578T breast -32.3% | NCI/ADR-RES ovarian 0.693%

CN(C)CCCn1c2c(c3ncccc3c1=O)C(=O)c1ccccc1-2
inactive: SR leukemia 15.2% | RPMI-8226 leukemia 38.2% | OVCAR-8 ovarian 31.3% | OVCAR-5 ovarian 46.5% | OVCAR-4 ovarian 61.8% | SK-OV-3 ovarian 69.6% | IGROV1 ovarian 43.8% | OVCAR-3 ovarian 57.4% | HS 578T breast 75.8% | NCI/ADR-RES ovarian 42.7%

O=C1/C(=C/c2ccccc2Br)COc2ccc(O)c(O)c21
active: RPMI-8226 leukemia 1.07% | OVCAR-8 ovarian 9.72% | IGROV1 ovarian -19.4% | OVCAR-3 ovarian 8.7% | NCI/ADR-RES ovarian 7.97%
inactive: SR leukemia 14.7% | OVCAR-5 ovarian 31.4% | OVCAR-4 ovarian 48.2% | SK-OV-3 ovarian 74.7% | HS 578T breast 25.2%

CC(C)=NNc1ccccn1
inactive: SR leukemia 32% | RPMI-8226 leukemia 70.3% | OVCAR-8 ovarian 29% | OVCAR-5 ovarian 54.4% | OVCAR-4 ovarian 12% | SK-OV-3 ovarian 26.2% | IGROV1 ovarian 63.2% | OVCAR-3 ovarian 18.8% | HS 578T breast 79.5% | NCI/ADR-RES ovarian 33.5%

COC(=O)c1n[nH]c2ccc3nc(-c4cn[nH]c4C(F)(F)F)c4c(c3c12)CCCC4
active: HS 578T breast 9.88%
inactive: SR leukemia 11.9% | RPMI-8226 leukemia 57.5% | OVCAR-8 ovarian 34.6% | OVCAR-5 ovarian 70.2% | OVCAR-4 ovarian 62.5% | SK-OV-3 ovarian 15.3% | IGROV1 ovarian 19.5% | OVCAR-3 ovarian 56.4% | NCI/ADR-RES ovarian 83.7%

O=C1Nc2ccc(Br)cc2/C1=N/c1n[nH]c(=S)s1
inactive: SR leukemia 83.5% | RPMI-8226 leukemia 103% | OVCAR-8 ovarian 95% | OVCAR-5 ovarian 110% | OVCAR-4 ovarian 108% | SK-OV-3 ovarian 93.2% | IGROV1 ovarian 105% | OVCAR-3 ovarian 104% | HS 578T breast 93.9% | NCI/ADR-RES ovarian 95.7%

CN1CCN(Cc2ccc(NC(=O)c3cncc(C#Cc4cnc(N)c5ccccc45)c3)cc2C(F)(F)F)CC1
active: SR leukemia 1.53% | RPMI-8226 leukemia -42.8% | OVCAR-8 ovarian -82.5% | OVCAR-5 ovarian -83.7% | OVCAR-4 ovarian -32.7% | SK-OV-3 ovarian -78.5% | IGROV1 ovarian -69.8% | OVCAR-3 ovarian -87.6% | HS 578T breast -41.5% | NCI/ADR-RES ovarian -65.7%

CN[C@]12CC3(C=CC(=O)C=C3)O[C@@]1(Cc1ccc(OC)cc1)N(C)C(=O)N2
inactive: OVCAR-8 ovarian 15.6% | OVCAR-5 ovarian 18.3% | OVCAR-4 ovarian 32.2% | SK-OV-3 ovarian 85.7% | OVCAR-3 ovarian 11.2% | HS 578T breast 96.8% | NCI/ADR-RES ovarian 55.6%
active: SR leukemia 8.34% | RPMI-8226 leukemia -3.85% | IGROV1 ovarian -28.4%

CC1=NN(c2nc(SCC(=O)Nc3nc4ccc(C)cc4s3)nc(-c3ccccc3)c2C#N)C(=O)C1
inactive: SR leukemia 87.2% | RPMI-8226 leukemia 110% | OVCAR-8 ovarian 102% | OVCAR-5 ovarian 92.6% | OVCAR-4 ovarian 101% | SK-OV-3 ovarian 106% | IGROV1 ovarian 83.5% | OVCAR-3 ovarian 108% | HS 578T breast 90.5% | NCI/ADR-RES ovarian 100%

CC(C)n1cnc2c(=S)nc[nH]c21
inactive: SR leukemia 74.8% | RPMI-8226 leukemia 72.9% | OVCAR-8 ovarian 109% | OVCAR-5 ovarian 121% | OVCAR-4 ovarian 124% | IGROV1 ovarian 114% | OVCAR-3 ovarian 105% | HS 578T breast 108% | NCI/ADR-RES ovarian 133%
active: SK-OV-3 ovarian -99.9%

Cc1ccccc1/C=C1\CN(C(=O)OC(C)(C)C)C/C(=C\c2ccccc2C)C1=O
inactive: OVCAR-8 ovarian 17.1% | OVCAR-5 ovarian 51.1% | SK-OV-3 ovarian 74.9% | IGROV1 ovarian 26% | HS 578T breast 31.2% | NCI/ADR-RES ovarian 15.7%
active: SR leukemia 8.93% | RPMI-8226 leukemia -23.7% | OVCAR-4 ovarian -2.97% | OVCAR-3 ovarian -30.9%

CCCCCC(=O)OCC(=O)O[C@@H]1C[C@]2(C(C)C)O[C@@]1(C)[C@@H]1CC[C@@H](C)[C@H]1[C@@H]2OC(=O)/C=C/c1ccccc1
inactive: SR leukemia 76.3% | RPMI-8226 leukemia 66.8% | OVCAR-8 ovarian 19.9% | OVCAR-5 ovarian 112% | OVCAR-4 ovarian 75.7% | SK-OV-3 ovarian 87.9% | IGROV1 ovarian 86.7% | OVCAR-3 ovarian 52.9% | NCI/ADR-RES ovarian 21.7%
active: HS 578T breast -15.5%

CCCCCCCCn1ccc2cc(NC(=O)Cn3cc(CN4CCCCC4)nn3)ccc21
active: SR leukemia 5.39% | RPMI-8226 leukemia -59.2%
inactive: OVCAR-8 ovarian 42% | OVCAR-5 ovarian 73.7% | OVCAR-4 ovarian 59.1% | SK-OV-3 ovarian 67.5% | IGROV1 ovarian 45.5% | OVCAR-3 ovarian 26% | HS 578T breast 41.5% | NCI/ADR-RES ovarian 72.7%

CO[C@]12C=C/C(=C(/C(=O)OCc3cccnc3)C(=O)CCCCCCCC[C@@]3(OC)C=C/C(=C(/C(=O)OCc4cccnc4)C(=O)CCCCCCCC1)O3)O2
active: SR leukemia -9.1% | RPMI-8226 leukemia -9.22% | OVCAR-5 ovarian -5.24% | IGROV1 ovarian 2.68% | OVCAR-3 ovarian -19.3%
inactive: OVCAR-8 ovarian 19.9% | OVCAR-4 ovarian 11% | SK-OV-3 ovarian 57.4% | HS 578T breast 37% | NCI/ADR-RES ovarian 36.3%

CC(=O)c1cc(O)c2ccccc2c1O
inactive: SR leukemia 110% | RPMI-8226 leukemia 46.4% | OVCAR-8 ovarian 86.3% | OVCAR-5 ovarian 109% | OVCAR-4 ovarian 93.4% | SK-OV-3 ovarian 102% | IGROV1 ovarian 52.8% | OVCAR-3 ovarian 91.7% | HS 578T breast 123% | NCI/ADR-RES ovarian 87%

CC(C)N1CN2C(=S)NC3C2N(C1)C(=S)N3C (stereo not given)
inactive: SR leukemia 88.6% | RPMI-8226 leukemia 91.7% | OVCAR-8 ovarian 102% | OVCAR-5 ovarian 107% | OVCAR-4 ovarian 117% | SK-OV-3 ovarian 109% | IGROV1 ovarian 103% | OVCAR-3 ovarian 103% | HS 578T breast 95.6% | NCI/ADR-RES ovarian 106%

NC(=O)c1c(NC(=O)c2ccccc2)sc2c1CCC(=O)C2
inactive: OVCAR-8 ovarian 17.2% | OVCAR-5 ovarian 20.3% | SK-OV-3 ovarian 50.9% | IGROV1 ovarian 27.1% | HS 578T breast 24.5%
active: SR leukemia 7.6% | RPMI-8226 leukemia -10.3% | OVCAR-4 ovarian -5.57% | OVCAR-3 ovarian 7.93% | NCI/ADR-RES ovarian 7.2%
